Source: PubChem (several laboratories)
An excerpt weighted towards active compounds, which were near 2.1% of everything screened.
KLF5 inh – KLF5 expression inhibitors, primary screen, DLD-1 cells, luminescence. DLD-1 KLF5 promoter-luciferase reporter. inhibition, % at 5 µM. 290,000 tested, 0.23% active;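 active = inhibition above a per-plate limit of that plate's mean compound inhibition plus 3 SD, cut at about 60% in these data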;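 also: 0% = DMSO wells and 100% = LY294002 at 200 µM; higher means less KLF5 promoter-driven luciferase light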
HIF activator – HIF pathway transcriptional activators, primary screen, cell-based, U2OS HRE-luciferase, luminescence | 300,000 tested, 0.32% active | U2OS HRE-luciferase reporter; normalized: DMSO 0%, desferrioxamine 100% | activation, % at 7.5 µM (by protocol) | AID 1910, 2009;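 active = mean activation of at least 10% of the iron chelator positive control signal, with at least half of replicates also reaching 10%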
aSyn 5UTR inh – MLPCN primary screen, SNCA 5' untranslated region; alpha-synuclein 5'UTR reporter, inhibitor activity; AID 1813, 2009; 300,000 tested, 0.82% active; inhibition, % (tested at 7.5 µM); in the data active = inhibition above about 60%;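 also: H4 neuroglioblastoma cells stably carrying SNCA 5'UTR luciferase fusion; 0% = DMSO wells and 100% = positive control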
Wee1 degr inh – Wee1 degradation inhibitors, primary screen, cell-based, HeLa, Wee1K328M-luciferase, luminescence; Wee1-like protein kinase (Homo sapiens), P30291; HeLa Luc-Wee1K328M stability; 100% = proteasome inhibitor MG132 effect; reporter increase, % at 5 µM; 220,000 tested, 1.2% active;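 active = activation above the mean of all tested compounds plus 3 SD, set per screening run, cut at about 8.8% in these data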;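 also: cells exposed to compound for 20 h before luminescence read; 0% = DMSO alone and 100% = MG132 at 30 µM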
Platelet DG rel – inhibitors of platelet dense granule secretion, primary screen, cell-based, MLPCN, human platelets; human platelet-rich plasma, SFLLRN dense granule ATP release, luminescence; inhibition, %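 (compounds screened at 7.5 µM in platelet-rich plasma)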; 300,000 tested, 0.22% active; AID 1663, 2009;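 active = mean replicate score, as percent of positive control, at or above 50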
Wee1 degr conf – Wee1 degradation inhibitors, confirmation, cell-based, HeLa, Wee1K328M-luciferase, luminescence, triplicate; shares compounds with Wee1 degr inh; HeLa Luc-Wee1K328M degradation; vehicle 0%, proteasome-blocked wells 100%; activation, % at 5 µM; 1,100 tested, 4% active; in the data active = activation above about 8.9%
The depositor's hits bear a star; x = no result given.

SMILES	KLF5 inh	HIF activator	aSyn 5UTR inh	Wee1 degr inh	Platelet DG rel	Wee1 degr conf
O=C(Nc1ccc(OC(F)(F)F)cc1)Nc1cccc([N+](=O)[O-])c1	-14	3	30	17*	1	2
O=[N+]([O-])c1ccccc1CSc1nc2ccccc2o1	-48	-5	-193	44*	6	-1
Cc1ccc(F)c(NC(=O)c2ccc(Cn3cc(Cl)cn3)cc2)c1	-9	1	-36	12*	2	1
CC1CC(C)CN(CCCNC(=O)C2CCCN(S(=O)(=O)N3CC(C)CC(C)C3)C2)C1 (centres undefined)	-32	0	31	x	0	x
COc1cc(C(=O)NCC(=O)N/N=C/c2ccc(-c3cccc([N+](=O)[O-])c3)o2)cc(OC)c1OC	-30	0	23	x	8	x
Cc1nc(N2CCN(Cc3ccc(Cl)cc3)CC2)c2oc3ccccc3c2n1	-6	0	-17	2	1	x
O=C(c1ccc(Cl)cc1)c1ccc(OCC(=O)N2CCOCC2)cc1	14	-1	11	9.6*	-2	x
CCn1cc(-c2cc(C(=O)O)c3ccccc3n2)cn1	5	0	21	1	16	x
O=C(O)c1cccnc1Sc1ccccc1Cl	-60	0	-5	-2	2	x
Cc1nc2ccccc2n1CCN1CCOCC1	-16	0	-13	12*	-4	-1
Cc1cc(NC(=O)CSc2nnc(C3COc4ccccc4O3)n2C)no1 (centres undefined)	-63	0	12	22*	-3	-3
COc1cccc(CCN2CCC(CNS(=O)(=O)c3cc(-c4cc(C)no4)ccc3C)CC2)c1	-13	x	-10	x	9	x
COc1ccc2c(=O)c(-c3ccccc3)coc2c1	-159	2	-65	9.9*	8	4
C=CCN1C(=O)c2ccc(C(=O)OCC(=O)Nc3ccc(S(N)(=O)=O)cc3)cc2C1=O	x	-2	0	x	7	x
CC(C)c1nnc(SCC(=O)NCc2ccc3c(c2)OCO3)n1C	-33	0	11	12*	4	-1
COc1cccc2cc(C(C)N(CCCN3CCOCC3)C(=S)Nc3ccc(C)c(C)c3)oc12 (centres undefined)	2	0	-23	33*	-2	0
CCOc1cccc(N(C(=O)Cc2cccs2)C(C(=O)NC2CCCCC2)c2cccn2C)c1 (centres undefined)	-26	-1	34	11*	2	9.6*
Cc1cc(N/N=C/c2ccc(F)cc2)nc(-n2nc(C)cc2C)n1	-2	0	9	4	3	x
Cc1ccc(OCC(=O)N(C)CC(=O)Nc2cccc(F)c2)cc1	-47	-1	15	x	23	x
N#Cc1ccc(-c2csc(NC3=NCCCCC3)n2)cc1	-51	1	-73	15*	10	2
COc1ccc2[nH]c(CN3CCN(C(C)C)C(CCO)C3)c(C)c2c1 (centres undefined)	-13	0	12	20*	0	2
Cc1cccc(Cn2cc(/C=C/[N+](=O)[O-])c3ccccc32)c1	-46	0	34	3	-7	x
O=C1NC(=O)N(c2ccccc2)C1=O	-10	0	-6	x	9	x
O=C(CO/N=C1\CCCc2nonc21)Nc1ccc(Br)cc1	-14	0	-30	12*	-7	7
Cc1ccc(NC(=O)c2cc(S(=O)(=O)N3CCc4ccccc43)cn2C)cc1C	-6	-1	27	x	10	x
Cc1cc(C)cc(NC(=O)[C@@H](NC(=O)c2ccco2)C(C)C)c1	-8	0	13	x	-1	x
CN(C)c1ccc(P(=O)(OC2CCCCC2)C(O)c2cccnc2)cc1 (centres undefined)	-5	0	26	12*	-2	4
